# Test results: the supplement of paper PMC8728848
# The entries come from a sample that favours the strongest signals as a whole.
# B1: LlpA1 (Pseudomonas fluorescens), Q4KHC3 (protein)
# chain: MGSSHHHHHHSSGLVPRGSHMAWIRYDFTDNGSSVLPARYYMAPNQYLQSPNKRFKLLFQADGNLALYDGAQLAWVADQNTPFTNVSKGNKKDPMMVFMNYGFVLDDPLRGRIWSTTPSDPTMGSREDASLRAFTQVQDDGNIVTVDTIPHWYAPNGRVFTPAVGAAMIIGGTTELVPGQFYSAGEHSLVFQGDGNLVVYGPNSSVIWATYTQNKGGVRCVMQEDGNLVIYAANNGVVWQSGTGGHPGATIRLQANGSFTIVTERPVWARFGYTPTIKPPRVFYPDHKWKTGSYTWNNVF
# How the values were obtained:
# Test in all cases: glycan array binding signal (z-score within array); higher = stronger binding
# Conditions in all cases: glycan notation: IUPAC condensed, linker removed
# Fuc(a1-2)Gal(b1-3)GalNAc = target: Fuc(a1-2)Gal(b1-3)GalNAc
# In short: (§1)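 Columns mapping to the same glycan were averaged after glycan names were converted to IUPAC-condensed notation. The data come from 3228 arrays in the Consortium for Functional Glycomics database, limited to those with an available protein sequence. Binding is reported as a within-array Z-score averaged across arrays of one protein sequence and across linkers.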
# [1] = target: Fuc(a1-2)Gal(b1-3)GlcNAc(b1-2)Man(a1-3)[Fuc(a1-2)Gal(b1-3)GlcNAc(b1-2)Man(a1-6)]Man(b1-4)GlcNAc(b1-4)GlcNAc
# In short: as §1
# [2] = target: Fuc(a1-2)Gal(b1-3)GlcNAc(b1-2)Man(a1-3)[Fuc(a1-2)Gal(b1-3)GlcNAc(b1-2)Man(a1-6)]Man(b1-4)GlcNAc(b1-4)[Fuc(a1-6)]GlcNAc
# In short: as §1
# [3] = target: Fuc(a1-2)Gal(b1-3)[Fuc(a1-4)]GlcNAc(b1-2)Man(a1-3)[Fuc(a1-2)Gal(b1-3)[Fuc(a1-4)]GlcNAc(b1-2)Man(a1-6)]Man(b1-4)GlcNAc(b1-4)GlcNAc
# In short: as §1
# [4] = target: Fuc(a1-2)Gal(b1-4)Fuc(a1-3)]GlcNAc(b1-2)Man(a1-3)[Fuc(a1-2)Gal(b1-4)[Fuc(a1-3)]GlcNAc(b1-2)Man(a1-6)]Man(b1-4)GlcNAc(b1-4)GlcNAc
# In short: as §1
# [5] = target: Fuc(a1-2)Gal(b1-4)[Fuc(a1-3)]GlcNAc(b1-3)GalNAc
# In short: as §1
# [6] = target: Fuc(a1-2)[GalNAc(a1-3)]Gal(b1-3)GalNAc(b1-3)Gal(a1-4)Gal(b1-4)Glc
# In short: as §1
# [7] = target: Fuc(a1-2)[GalNAc(a1-3)]Gal(b1-4)GlcNAc(b1-3)GalNAc
# In short: as §1
# [8] = target: Fuc(a1-2)[GalNAc(a1-3)]Gal(b1-4)[Fuc(a1-3)]GlcNAc
# In short: as §1
# [9] = target: Fuc(a1-3)[Gal3S(b1-4)]GlcNAc6S
# In short: as §1
# [10] = target: Fuc(a1-3)[GalNAc(b1-4)]GlcNAc
# In short: as §1
# [11] = target: Gal(a1-3)Gal(b1-4)GlcNAc(b1-2)Man
# In short: as §1
# [12] = target: Gal(a1-3)Gal(b1-4)GlcNAc(b1-6)GalNAc
# In short: as §1
# [13] = target: Gal(a1-3)[Gal(a1-4)]Gal(b1-4)GlcNAc
# In short: as §1
# Gal(a1-6)Glc = target: Gal(a1-6)Glc
# In short: as §1
# [14] = target: Gal(b1-3)GalNAc(b1-4)[Neu5Ac(a2-3)]Gal(b1-4)Glc
# In short: as §1
# [15] = target: Gal(b1-3)GlcNAc(b1-3)Gal(b1-4)GlcNAc(b1-2)[Gal(b1-3)GlcNAc(b1-3)Gal(b1-4)GlcNAc(b1-6)]Man(a1-6)[Gal(b1-3)GlcNAc(b1-3)Gal(b1-4)GlcNAc(b1-2)Man(a1-3)]Man(b1-4)GlcNAc(b1-4)[Fuc(a1-6)]GlcNAc
# In short: as §1
# [16] = target: Gal(b1-3)GlcNAc(b1-3)GalNAc
# In short: as §1
# [17] = target: Gal(b1-3)[Fuc(a1-4)]GlcNAc(b1-3)Gal(b1-4)GlcNAc
# In short: as §1
# [18] = target: Gal(b1-4)GlcNAc(b1-2)Man(a1-3)[Gal(b1-4)GlcNAc(b1-2)Man(a1-6)]Man(b1-4)GlcNAc(b1-4)GlcNAc
# In short: as §1
# [19] = target: Gal(b1-4)GlcNAc(b1-2)Man(a1-3)[GlcNAc(b1-2)Man(a1-6)]Man(b1-4)GlcNAc(b1-4)GlcNAc
# In short: as §1
# [20] = target: Gal(b1-4)GlcNAc(b1-2)Man(a1-3)[GlcNAc(b1-4)][Gal(b1-4)GlcNAc(b1-2)Man(a1-6)]Man(b1-4)GlcNAc(b1-4)GlcNAc
# In short: as §1
# [21] = target: Gal(b1-4)GlcNAc(b1-2)[Gal(b1-4)GlcNAc(b1-4)]Man(a1-3)[GlcNAc(b1-4)][Gal(b1-4)GlcNAc(b1-2)[Gal(b1-4)GlcNAc(b1-6)]Man(a1-6)]Man(b1-4)GlcNAc(b1-4)[Fuc(a1-6)]GlcNAc
# In short: as §1
# [22] = target: Gal(b1-4)GlcNAc(b1-3)Gal(b1-4)GlcNAc(b1-2)[Gal(b1-4)GlcNAc(b1-3)Gal(b1-4)GlcNAc(b1-6)]Man(a1-6)[Gal(b1-4)GlcNAc(b1-3)Gal(b1-4)GlcNAc(b1-2)Man(a1-3)]Man(b1-4)GlcNAc(b1-4)GlcNAc
# In short: as §1
# [23] = target: Gal(b1-4)GlcNAc(b1-3)Gal(b1-4)GlcNAc(b1-2)[Gal(b1-4)GlcNAc(b1-3)Gal(b1-4)GlcNAc(b1-6)]Man(a1-6)[Gal(b1-4)GlcNAc(b1-3)Gal(b1-4)GlcNAc(b1-2)Man(a1-3)]Man(b1-4)GlcNAc(b1-4)[Fuc(a1-6)]GlcNAc
# In short: as §1
# [24] = target: Gal(b1-4)GlcNAc(b1-3)Gal(b1-4)GlcNAc(b1-3)Gal(b1-4)GlcNAc(b1-3)Gal(b1-4)GlcNAc(b1-2)Man(a1-3)[Gal(b1-4)GlcNAc(b1-3)Gal(b1-4)GlcNAc(b1-3)Gal(b1-4)GlcNAc(b1-3)Gal(b1-4)GlcNAc(b1-2)Man(a1-6)]Man(b1-4)GlcNAc(b1-4)[Fuc(a1-6)]GlcNAc
# In short: as §1
# [25] = target: Gal(b1-4)GlcNAc(b1-3)Gal(b1-4)GlcNAc(b1-3)Gal(b1-4)GlcNAc(b1-3)Gal(b1-4)GlcNAc(b1-3)Gal(b1-4)GlcNAc(b1-2)Man(a1-3)[Gal(b1-4)GlcNAc(b1-3)Gal(b1-4)GlcNAc(b1-3)Gal(b1-4)GlcNAc(b1-3)Gal(b1-4)GlcNAc(b1-3)Gal(b1-4)GlcNAc(b1-2)Man(a1-6)]Man(b1-4)GlcNAc(b1-4)GlcNAc
# In short: as §1
binder,measurement,setting,value
B1,glycan array binding signal (z-score),Fuc(a1-2)Gal(b1-3)GalNAc,-0.757
same,glycan array binding signal (z-score),[1],3.75
same,glycan array binding signal (z-score),[2],-0.133
same,glycan array binding signal (z-score),[3],3.21
same,glycan array binding signal (z-score),[4],3.1
same,glycan array binding signal (z-score),[5],2.56
same,glycan array binding signal (z-score),[6],0.171
same,glycan array binding signal (z-score),[7],-0.468
same,glycan array binding signal (z-score),[8],0.114
same,glycan array binding signal (z-score),[9],-0.653
same,glycan array binding signal (z-score),[10],-0.611
same,glycan array binding signal (z-score),[11],-0.521
same,glycan array binding signal (z-score),[12],0.065
same,glycan array binding signal (z-score),[13],2.71
same,glycan array binding signal (z-score),Gal(a1-6)Glc,0.047
same,glycan array binding signal (z-score),[14],-0.058
same,glycan array binding signal (z-score),[15],0.631
same,glycan array binding signal (z-score),[16],-0.529
same,glycan array binding signal (z-score),[17],-0.53
same,glycan array binding signal (z-score),[18],-0.071
same,glycan array binding signal (z-score),[19],0.504
same,glycan array binding signal (z-score),[20],-0.797
same,glycan array binding signal (z-score),[21],2.29
same,glycan array binding signal (z-score),[22],2.3
same,glycan array binding signal (z-score),[23],1.19
same,glycan array binding signal (z-score),[24],1.12
same,glycan array binding signal (z-score),[25],2.15
